{"source": "PubChem BioAssay (NCATS)", "note": "Inconclusive results are not listed. Where a call stands in place of a potency, no number is given. The source made the active and inactive calls. Calls follow the shape of the dose curve; as a rule, active = well fitted inhibition curve with a large enough effect; inconclusive = small, poorly fitted or top-dose-only effect; inactive = flat fitted curve, though single readings scatter."}
{"test": "Primary qHTS for inhibitors of nuclear receptor binding SET domain protein 2 (NSD2) in an isogenic RCH-ACV NSD2 p.E1099K mutant (9B) (AID 1645876); also: nearly all actives have a fitted effect of over 70% in size; also: potency is read from the fitted curve at half-maximal effect", "details": "RCH-ACV NSD2 E1099K (9B) viability, CellTiter-Glo, 72 h; series mostly up to 44.9 µM"}
{"compound": "CC1=C(C(=O)O[C@@H]2O[C@H](COC3OCC(O)C(O)C3O)[C@@H](O)[C@H](O)[C@H]2O)C(C)(C)CCC1", "note": "(stereo partly drawn)", "Potency": "inactive"}
{"compound": "CC1(C)CC[C@]2(C(=O)O)CC[C@]3(C)C(=CCC4[C@@]5(C)CC[C@H](O[C@@H]6O[C@H](C(=O)O)[C@@H](O[C@@H]7OC[C@@H](O)[C@H](O)[C@H]7O)[C@H](O)[C@H]6O)C(C)(C)C5CC[C@]43C)C2C1O", "note": "(stereo partly drawn)", "Potency": "inactive"}
{"compound": "COC1=CC(=O)CC(C)C12Oc1cc(OC)cc(O)c1C2=O", "note": "(stereo not drawn)", "Potency": "inactive"}
{"compound": "Nc1nc2c(ncn2[C@@H]2O[C@@H]3COP(=O)(O)O[C@H]3[C@H]2O)c(=O)[nH]1", "Potency": "inactive"}
{"compound": "CCCCNc1ncc2c(-c3ccc(F)cc3)nn(CC3CCC(N)CC3)c2n1", "note": "(stereo not drawn)", "Potency": "2.24 µM (active)"}
{"compound": "NC1CCCCN(c2c(F)cc3c(=O)c(C(=O)O)cn(C4CC4)c3c2Cl)C1", "note": "(stereo not drawn)", "Potency": "inactive"}
{"compound": "COC(=O)c1ccc(OC(CO)C(O)c2ccc(O)c(OC)c2)c(OC)c1", "note": "(stereo not drawn)", "Potency": "inactive"}
{"compound": "COc1ccc([C@@H]2OC[C@H]3[C@@H]2CO[C@@H]3c2ccc(OC3OC(CO)C(O)C(O)C3O)c(OC)c2)cc1OC", "note": "(stereo partly drawn)", "Potency": "inactive"}
{"compound": "CC(=O)O[C@@H]1c2c(C)coc2C(=O)[C@@]23O[C@@H]2CC[C@H](C)[C@@]13C", "Potency": "inactive"}
{"compound": "COc1cc(O)cc(/C=C/c2ccc(O[C@@H]3O[C@H](CO)[C@@H](O)[C@H](O)[C@H]3O)cc2)c1", "Potency": "8.93 µM (active)"}
{"compound": "CC[C@]1(O)CC2CN(CCc3c([nH]c4ccccc34)[C@@](C(=O)OC)(c3cc4c(cc3OC)N(C=O)[C@H]3[C@@](O)(C(=O)OC)[C@H](OC(C)=O)[C@]5(CC)C=CCN6CC[C@]43[C@@H]65)C2)C1", "note": "(stereo partly drawn)", "Potency": "0.0064 µM (active)"}
{"compound": "CC1(O)CCCC2(C)C1CCC13CC(CO)C(CCC12)C3", "note": "(stereo not drawn)", "Potency": "inactive"}
{"compound": "CC1=C(CCC(C)CC(=O)O)[C@@]2(C)CCCC(C)(C)C2CC1=O", "note": "(stereo partly drawn)", "Potency": "inactive"}
{"compound": "O=C(OC[C@H]1O[C@H](O[C@]2(CO)O[C@H](CO)[C@@H](O)[C@@H]2O)[C@H](O)[C@@H](O)[C@@H]1O)c1ccccc1", "Potency": "inactive"}
{"compound": "C=C(C)C1CCC2(C(=O)O)CCC3(C(=O)O)C(CCC4C5(C)CCC(O)C(C)(C(=O)O)C5CCC43C)C12", "note": "(stereo not drawn)", "Potency": "inactive"}
{"compound": "CC(C)=CCC/C(C)=C/CO[C@@H]1O[C@H](CO)[C@@H](O)[C@H](O)[C@H]1O", "Potency": "inactive"}
{"compound": "CC1CC(O)/C=C/C(O)C(O)CC(=O)Cc2c(Cl)c(O)cc(O)c2C(=O)O1", "note": "(stereo not drawn)", "Potency": "inactive"}
{"compound": "O=C(CO)[C@@H](O)[C@H](O[C@@H]1O[C@H](CO)[C@H](O)[C@H](O)[C@H]1O)[C@H](O)CO", "Potency": "inactive"}
{"compound": "CC(C)C(=O)OC[C@H]1O[C@H](O[C@H]2O[C@H](CO)[C@@H](O)[C@H](O)[C@H]2O)[C@H](O)[C@@H](O)[C@@H]1O", "Potency": "inactive"}
{"compound": "CC1CC(C(O)C(C)(C)O)OC2CC3(C)C4(C)CCC5C(C)(C)C(=O)CCC5(C)C4CCC3(O)C12O", "note": "(stereo not drawn)", "Potency": "inactive"}
{"compound": "CC(C)C[C@H](CC(=O)NO)C(=O)N[C@H](C(=O)N[C@@H](C)C(=O)NCCN)C(C)(C)C", "activity change, negative = viability loss": "-8.25% [at 9.23 µM] (inactive)"}
{"compound": "C[C@@H]1O[C@@H](O[C@H]2[C@H](OC(=O)[C@]34CCC(C)(C)C[C@H]3C3=CCC5[C@@]6(C)C[C@H](O)[C@H](O[C@@H]7O[C@H](CO)[C@@H](O)[C@H](O)[C@H]7O)[C@@](C)(CO)C6[C@H](O)C[C@@]5(C)[C@]3(C)CC4)OC[C@H](O)[C@@H]2O)[C@H](O)[C@H](O)[C@H]1O[C@@H]1OC[C@@H](O)[C@H](O[C@@H]2OC[C@](O)(CO)[C@H]2O)[C@H]1O", "note": "(stereo partly drawn)", "activity change, negative = viability loss": "-10.4% [at 9.23 µM] (inactive)"}
{"compound": "CCNC(=O)C1OC(n2cnc3c(N)nc(NCCc4ccc(CCC(=O)O)cc4)nc32)C(O)C1O", "note": "(stereo not drawn)", "Potency": "inactive"}
{"compound": "O=C1Nc2ccccc2C(O)(c2ccccc2)C1O", "note": "(stereo not drawn)", "Potency": "inactive"}
{"compound": "CC1CC(O)C2(OC1=O)OC1C(O)C3C4CCC5CC(OC6OC(CO)C(O)C(O)C6OC6OC(C)C(O)C(O)C6O)CCC5(C)C4CCC3(C)C1C2C", "note": "(stereo not drawn)", "Potency": "inactive"}
{"compound": "CC1=CC(=O)CC(C)(C)C1/C=C/C(C)O[C@@H]1O[C@H](CO)[C@@H](O)[C@H](O)[C@H]1O[C@@H]1OC[C@](O)(CO)[C@H]1O", "note": "(stereo partly drawn)", "Potency": "inactive"}
{"compound": "OC[C@H]1O[C@@H](O[C@H]2[C@H](OCc3ccccc3)O[C@H](CO[C@@H]3OC[C@@H](O)[C@H](O)[C@H]3O)[C@@H](O)[C@@H]2O)[C@H](O)[C@@H](O)[C@@H]1O", "Potency": "inactive"}
{"compound": "C[C@@H]1[C@H]2[C@H](O[C@@H]3O[C@H](CO)[C@@H](O)[C@H](O)[C@H]3O)OC=C(C(=O)O)[C@H]2C[C@@H]1O", "Potency": "inactive"}
